In publication PMC11995724, “Antibiotic target discovery by integrated phenotypic and activity-based profiling of electrophilic fragments” (Cell chemical biology, 2025):
Screen size: about 3,200 compounds; about 75 (2%) showed an effect of 50% or more. This excerpt belongs to a sample that is enriched for strong results.

test system: T1, S. aureus MSSA476; set-up: species or system S. aureus MSSA476 (TSB) or V. cholerae SAD30 (LB); 384-well bacterial growth screen at 25 uM, OD600 relative to DMSO control; conditions: relative growth, OD600, TSB; 25 µM; inhibitor
T1 construct: MSSA476

Row | Structure (SMILES) | % of control remaining [%]
1 | CC(=O)c1ccccc1NC(=O)C(C)Cl (centres unmarked) [5-O19, N-(2-acetylphenyl)-2-chloropropanamide] | 103.825
2 | C=CC(=O)NC1CCN(c2nnnn2C)CC1 [3-G06, N-[1-(1-methyl-1H-1,2,3,4-tetrazol-5-yl)piperidin-4-yl]prop-2-enamide] | 85.677
3 | N#CC(=Cc1c(Cl)cccc1Cl)C(=O)NCCc1ccccc1 [8-B14, 2-cyano-3-(2,6-dichlorophenyl)-N-(2-phenylethyl)prop-2-enamide] | 39.834
4 | N#CC(=Cc1cc(F)ccc1F)C(=O)Nc1cc(Cl)ccc1Cl [8-A12, 2-cyano-N-(2,5-dichlorophenyl)-3-(2,5-difluorophenyl)prop-2-enamide] | 131.12
5 | O=C1C=CC(=O)N1CCc1ccccc1 [10-E20, 1-(2-phenylethyl)-2,5-dihydro-1H-pyrrole-2,5-dione] | 58.4375
6 | N#Cc1cc([N+](=O)[O-])ccc1NC(=O)CCl [4-O09, 2-chloro-N-(2-cyano-4-nitrophenyl)acetamide] | 100.619
7 | Cc1cc(C(=O)CCl)c(C)n1-c1ccc(OC(F)(F)F)cc1 [10-G04, 2-chloro-1-{2,5-dimethyl-1-[4-(trifluoromethoxy)phenyl]-1H-pyrrol-3-yl}ethan-1-one] | 115.313
8 | Cc1cc(C(=O)C(C)Cl)c(C)n1-c1ccc(OC(F)F)cc1 (centres unmarked) [10-E10, 2-chloro-1-{1-[4-(difluoromethoxy)phenyl]-2,5-dimethyl-1H-pyrrol-3-yl}propan-1-one] | 125.938
9 | Cn1c(-c2ccccc2)c(C(=O)CCl)c2ccccc21 [10-N04, 2-chloro-1-(1-methyl-2-phenyl-1H-indol-3-yl)ethan-1-one] | 49.0625
10 | Cc1cc(NC(=O)CCl)c([N+](=O)[O-])cc1C [4-F21, 2-chloro-N-(4,5-dimethyl-2-nitrophenyl)acetamide] | 87.2797
11 | C=CC(=O)N1CCCN(C(=O)c2ccc(OC)cc2)CC1 [3-A21, 1-[4-(4-methoxybenzoyl)-1,4-diazepan-1-yl]prop-2-en-1-one] | 128.864
12 | CCS(=O)(=O)N1CCc2cc(C(=O)CCl)ccc21 [10-E18, 2-chloro-1-[1-(ethanesulfonyl)-2,3-dihydro-1H-indol-5-yl]ethan-1-one] | 0.3125
13 | O=C1C=CC(=O)N1c1ccc(Oc2ccccc2)cc1 [10-F17, 1-(4-phenoxyphenyl)-2,5-dihydro-1H-pyrrole-2,5-dione] | 36.875
14 | O=C1C=CC(=O)N1c1cccc(O)c1 [10-O07, 1-(3-hydroxyphenyl)-2,5-dihydro-1H-pyrrole-2,5-dione] | 125.313
15 | CCOc1ccc(-n2c(C)cc(C(=O)CCl)c2C)cc1 [10-K08, 2-chloro-1-[1-(4-ethoxyphenyl)-2,5-dimethyl-1H-pyrrol-3-yl]ethan-1-one] | 38.75
16 | CCc1cnc(N2CCN(C(=O)C(C)Cl)CC2)s1 (centres unmarked) [7-C20, 2-chloro-1-[4-(5-ethyl-1,3-thiazol-2-yl)piperazin-1-yl]propan-1-one] | 99.2151
17 | Cc1ccc(C2CC(c3cccs3)=NN2C(=O)CCl)cc1 (centres unmarked) [4-I22, 2-chloro-1-[5-(4-methylphenyl)-3-(thiophen-2-yl)-4,5-dihydro-1H-pyrazol-1-yl]ethan-1-one] | 118.533
18 | C=CC(=O)Nc1cccc(-c2nc(COC)no2)c1C [1-J08, N-{3-[3-(methoxymethyl)-1,2,4-oxadiazol-5-yl]-2-methylphenyl}prop-2-enamide] | 101.626
19 | CCCn1c(N)c(C(=O)CCl)c(=O)n(C)c1=O [10-H12, 6-amino-5-(2-chloroacetyl)-3-methyl-1-propyl-1,2,3,4-tetrahydropyrimidine-2,4-dione] | 92.8125
20 | N#CC(=Cc1cccc(Cl)c1Cl)C(=O)NCc1ccccc1 [8-L04, N-benzyl-2-cyano-3-(2,3-dichlorophenyl)prop-2-enamide] | -0.332
21 | N#CC(=Cc1cccc(O)c1)C(=O)NCCc1ccccc1 [8-N03, 2-cyano-3-(3-hydroxyphenyl)-N-(2-phenylethyl)prop-2-enamide] | 116.183
22 | Cc1cc(C(=O)CCl)c(C)n1CCc1ccc(Cl)cc1 [10-N16, 2-chloro-1-{1-[2-(4-chlorophenyl)ethyl]-2,5-dimethyl-1H-pyrrol-3-yl}ethan-1-one] | 5.9375

Row | Structure (SMILES) | % of control remaining [%]
23 | CSc1ccc(C(=O)CCl)cc1 [10-E07, 2-chloro-1-[4-(methylsulfanyl)phenyl]ethan-1-one] | 2.1875
24 | O=C(CCl)N1N=C(c2cccc(F)c2)CC1c1cccs1 (stereo not drawn) [4-E22, 2-chloro-1-[3-(3-fluorophenyl)-5-(thiophen-2-yl)-4,5-dihydro-1H-pyrazol-1-yl]ethan-1-one] | 121.582
25 | Cn1cc(C(=O)CCl)nn1 [10-M19, 2-chloro-1-(1-methyl-1H-1,2,3-triazol-4-yl)ethan-1-one] | 87.5
26 | CCc1cc(SC#N)cc(C)c1NC(=O)CCl [4-M04, 2-chloro-N-[4-(cyanosulfanyl)-2-ethyl-6-methylphenyl]acetamide] | 101.382
27 | Cc1cc(C(=O)CCl)c(C)n1-c1ccccc1 [10-L20, 2-chloro-1-(2,5-dimethyl-1-phenyl-1H-pyrrol-3-yl)ethan-1-one] | 127.188
28 | CCN(Cc1ccc(C#N)cc1F)C(=O)CCl [5-H08, 2-chloro-N-[(4-cyano-2-fluorophenyl)methyl]-N-ethylacetamide] | 105.282
29 | CN1C(=O)Cc2cc(C(=O)CCl)ccc21 [10-G07, 5-(2-chloroacetyl)-1-methyl-2,3-dihydro-1H-indol-2-one] | 132.813
30 | C=CC(=O)NC1CCCN(C(=O)CCC(F)(F)F)C1 (stereo not drawn) [1-B03, N-[1-(4,4,4-trifluorobutanoyl)piperidin-3-yl]prop-2-enamide] | 102.681
31 | N#CC(=Cc1cccc2ccccc12)C(=O)NCc1ccccc1 [8-O19, N-benzyl-2-cyano-3-(naphthalen-1-yl)prop-2-enamide] | 104.896
32 | NC(=O)CCc1ccc(C(=O)CCl)cc1 [10-I03, 3-[4-(2-chloroacetyl)phenyl]propanamide] | 108.125
33 | C=CC(=O)NC12CC3(C)CC(C)(CC(O)(C3)C1)C2 [1-K17, N-(3-hydroxy-5,7-dimethyladamantan-1-yl)prop-2-enamide] | 111.473
34 | Cc1nn(-c2ccccc2)c(Cl)c1C=C(C#N)C(=O)NC(C)C [9-J17, 3-(5-chloro-3-methyl-1-phenyl-1H-pyrazol-4-yl)-2-cyano-N-(propan-2-yl)prop-2-enamide] | 77.9026
35 | COc1ccccc1NC(=O)C(C#N)=Cc1ccc(C)s1 [8-B15, 2-cyano-N-(2-methoxyphenyl)-3-(5-methylthiophen-2-yl)prop-2-enamide] | 118.838
36 | C=CC(=O)N1CCOCC2(COCCN2C)C1 (centres unmarked) [3-J14, 1-{1-methyl-4,8-dioxa-1,11-diazaspiro[5.6]dodecan-11-yl}prop-2-en-1-one] | 109.012
37 | O=C(CCl)NCCS(=O)(=O)N1CCc2ccccc21 [6-H04, 2-chloro-N-[2-(2,3-dihydro-1H-indole-1-sulfonyl)ethyl]acetamide] | 86.0488
38 | N#CC(=Cc1ccccc1Cl)C(=O)NCc1ccccc1 [9-F13, N-benzyl-3-(2-chlorophenyl)-2-cyanoprop-2-enamide] | 78.2022
39 | C=CC(=O)N1C[C@H](NC(C)=O)[C@@H](c2ccnn2C)C1 (racemic) [2-M16, rac-N-[(3R,4S)-4-(1-methyl-1H-pyrazol-5-yl)-1-(prop-2-enoyl)pyrrolidin-3-yl]acetamide] | 90.5135
40 | O=C(CCl)N1CCCSc2ccccc21 [4-E16, 2-chloro-1-(2,3,4,5-tetrahydro-1,5-benzothiazepin-5-yl)ethan-1-one] | 116.627
41 | O=C1CCCc2cc(C(=O)CCl)ccc2N1 [10-M20, 7-(2-chloroacetyl)-2,3,4,5-tetrahydro-1H-1-benzazepin-2-one] | 137.5
42 | O=C(Nc1nccs1)N1CCSSCC1 [10-O22, N-(1,3-thiazol-2-yl)-1,2,5-dithiazepane-5-carboxamide] | 109.063
43 | Cc1cc(C(=O)CCl)c(C)n1Cc1cccs1 [10-D03, 2-chloro-1-{2,5-dimethyl-1-[(thiophen-2-yl)methyl]-1H-pyrrol-3-yl}ethan-1-one] | 122.5
44 | O=C(CCl)NC1CC(=O)N(c2cccc(C(F)(F)F)c2)C1 (centres unmarked) [5-E09, 2-chloro-N-{5-oxo-1-[3-(trifluoromethyl)phenyl]pyrrolidin-3-yl}acetamide] | 113.661
